# Reference: PubChem BioAssay AID1159580 (chemical genetic matrix, 2015)
# Several values for one entry are separate records, joined by “and”; a condition that tells them apart may be missing. Equal values may be shown once. Hit rate of the full screen: of about 5,500 compounds, about 2,000 (36%) were called active. Not shown: some 18% with an inconclusive outcome. Some of the results follow. Unmarked numbers belong to inactive results. No stated cut-off is given here; in the data, active means normalized growth mostly below about 0.91 (no sharp cut-off); inconclusive means no clear call, values can overlap the other calls; inactive means mostly above about 0.92.
# Test: chemical genetic growth profiling, strain panel (AID 1159580);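 further: tested at 20 µM; growth read once vehicle control cultures reached saturation at 30 °C; 1 = growth at the plate median or of vehicle wells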
# Conditions: S. cerevisiae deletion strains, growth OD
smiles,measurement,setting,value
O=C1C=CC(=O)c2c(O)cccc21,normalized growth,"locus YAL021C, strain ccr4, stronger effect = lower value",1.01
same,normalized growth,"locus YAL026C, strain drs2, stronger effect = lower value",0.951
same,normalized growth,"locus YAL030W, strain snc1, stronger effect = lower value",0.965
same,normalized growth,"locus YBL061C, strain skt5, stronger effect = lower value",0.976
same,normalized growth,"locus YBR009C, strain hhf1, stronger effect = lower value",0.966
same,normalized growth,"locus YBR021W, strain FUR4, stronger effect = lower value",1.09
same,normalized growth,"locus YBR023C, strain chs3, stronger effect = lower value",0.973
same,normalized growth,"locus YBR171W, strain sec66, stronger effect = lower value",1
same,normalized growth,"locus YBR229C, strain ROT2, stronger effect = lower value",0.955
same,normalized growth,"locus YBR231C, strain swc5, stronger effect = lower value",0.876 (active)
same,normalized growth,"locus YBR279W, strain paf1, stronger effect = lower value",0.974
same,normalized growth,"locus YCL011C, strain gbp2, stronger effect = lower value",0.978
same,normalized growth,"locus YCL016C, strain dcc1, stronger effect = lower value",0.975
same,normalized growth,"locus YCL029C, strain bik1, stronger effect = lower value",0.983
same,normalized growth,"locus YCL069W, strain vba3, stronger effect = lower value",0.971
same,normalized growth,"locus YCR088W, strain abp1, stronger effect = lower value",0.981
same,normalized growth,"locus YDL005C, strain med2, stronger effect = lower value",1
same,normalized growth,"locus YDL035C, strain GPR1, stronger effect = lower value",0.993
same,normalized growth,"locus YDL040C, strain nat1, stronger effect = lower value",1
same,normalized growth,"locus YDL074C, strain BRE1, stronger effect = lower value",1.02
same,normalized growth,"locus YDL101C, strain DUN1, stronger effect = lower value",0.966
same,normalized growth,"locus YDL134C, strain PPH21, stronger effect = lower value",0.967
same,normalized growth,"locus YDL185W, strain tfp1, stronger effect = lower value",0.961
same,normalized growth,"locus YDL192W, strain arf1, stronger effect = lower value",0.972
same,normalized growth,"locus YDR001C, strain nth1, stronger effect = lower value",0.991
same,normalized growth,"locus YDR069C, strain doa4, stronger effect = lower value",0.956
same,normalized growth,"locus YDR101C, strain arx1, stronger effect = lower value",1.03
same,normalized growth,"locus YDR137W, strain rgp1, stronger effect = lower value",0.708 (active)
same,normalized growth,"locus YDR159W, strain sac3, stronger effect = lower value",0.838 (active)
same,normalized growth,"locus YDR162C, strain NBP2, stronger effect = lower value",0.912
same,normalized growth,"locus YDR195W, strain ref2",1.03
same,normalized growth,"locus YDR297W, strain sur2, stronger effect = lower value",1.01
same,normalized growth,"locus YDR318W, strain mcm21, stronger effect = lower value",0.962
same,normalized growth,"locus YDR334W, strain swr1, stronger effect = lower value",0.879 (active)
same,normalized growth,"locus YDR335W, strain msn5, stronger effect = lower value",0.975
same,normalized growth,"locus YDR388W, stronger effect = lower value",0.99
same,normalized growth,"locus YDR392W, strain spt3, stronger effect = lower value",0.596 (active)
same,normalized growth,"locus YDR502C, strain sam2, stronger effect = lower value",1.01
same,normalized growth,"locus YEL003W, strain gim4, stronger effect = lower value",0.969
same,normalized growth,"locus YEL037C, strain rad23, stronger effect = lower value",0.973
same,normalized growth,"locus YEL061C, strain CIN8 (second series), stronger effect = lower value",0.983
same,normalized growth,"locus YEL061C, strain CIN8, stronger effect = lower value",0.982
same,normalized growth,"locus YER015W, strain faa2, stronger effect = lower value",0.956
same,normalized growth,"locus YER016W, strain bim1, stronger effect = lower value",1.02
same,normalized growth,"locus YER110C, stronger effect = lower value",0.972
same,normalized growth,"locus YER111C, strain swi4, stronger effect = lower value",1.13 [resistant] (active)
same,normalized growth,"locus YER155C, strain BEM2 (second series), stronger effect = lower value",0.766 (active)
same,normalized growth,"locus YER155C, strain BEM2, stronger effect = lower value",1
same,normalized growth,"locus YER167W, strain BCK2, stronger effect = lower value",0.984
same,normalized growth,"locus YFR010W, strain ubp6, stronger effect = lower value",0.907
same,normalized growth,"locus YGL078C, strain dbp3, stronger effect = lower value",1.04
same,normalized growth,"locus YGL086W, strain mad1, stronger effect = lower value",1.02
same,normalized growth,"locus YGL167C, strain pmr1, stronger effect = lower value",0.961
same,normalized growth,"locus YGL173C, strain kem1, stronger effect = lower value",0.938
same,normalized growth,"locus YGL227W, strain vid30, stronger effect = lower value",1.04
same,normalized growth,"locus YGL240W, strain doc1, stronger effect = lower value",0.817 (active)
same,normalized growth,"locus YGL248W, strain PDE1, stronger effect = lower value",0.955
same,normalized growth,"locus YGL253W, strain hxk2, stronger effect = lower value",0.979
same,normalized growth,"locus YGR078C, strain PAC10, stronger effect = lower value",0.958
same,normalized growth,"locus YGR135W, strain pre9, stronger effect = lower value",0.966
same,normalized growth,"locus YGR229C, strain SMI1, stronger effect = lower value",0.97
same,normalized growth,"locus YGR252W, strain gcn5, stronger effect = lower value",1.03
same,normalized growth,"locus YHR013C, strain ard1, stronger effect = lower value",0.894
same,normalized growth,"locus YHR027C, strain rpn1, stronger effect = lower value",0.954
same,normalized growth,"locus YHR030C, strain SLT2, stronger effect = lower value",0.993 and 0.875
same,normalized growth,"locus YHR079C, strain IRE1 (second series), stronger effect = lower value",0.997
same,normalized growth,"locus YHR079C, strain IRE1, stronger effect = lower value",0.972
same,normalized growth,"locus YHR094C, strain hxt1, stronger effect = lower value",1
same,normalized growth,"locus YHR129C, strain ARP1, stronger effect = lower value",0.991
same,normalized growth,"locus YHR142W, strain chs7, stronger effect = lower value",0.992
same,normalized growth,"locus YHR200W, strain rpn10, stronger effect = lower value",0.963
same,normalized growth,"locus YIL066C, strain RNR3, stronger effect = lower value",0.965
same,normalized growth,"locus YIL073C, strain SPO22, stronger effect = lower value",0.933
same,normalized growth,"locus YIL125W, strain kgd1, stronger effect = lower value",0.997
same,normalized growth,"locus YIR030C, strain dcg1, stronger effect = lower value",1
same,normalized growth,"locus YJL092W, strain hpr5, stronger effect = lower value",0.987
same,normalized growth,"locus YJL095W, strain BCK1 (second series), stronger effect = lower value",0.946
same,normalized growth,"locus YJL095W, strain BCK1, stronger effect = lower value",0.903 and 0.941
same,normalized growth,"locus YJL115W, strain asf1, stronger effect = lower value",0.969
same,normalized growth,"locus YJL129C, strain trk1, stronger effect = lower value",1.02
same,normalized growth,"locus YJL134W, strain LCB3, stronger effect = lower value",0.984
same,normalized growth,"locus YJL154C, strain vps35, stronger effect = lower value",0.974
same,normalized growth,"locus YJL164C, strain tpk1, stronger effect = lower value",0.953
same,normalized growth,"locus YJL166W, strain qcr8, stronger effect = lower value",0.935
same,normalized growth,"locus YJL168C, strain set2, stronger effect = lower value",0.988
same,normalized growth,"locus YJL187C, strain SWE1 (second series), stronger effect = lower value",0.964
same,normalized growth,"locus YJL187C, strain SWE1, stronger effect = lower value",0.987
